Results: PubChem BioAssay (Tox21)
Where “and” joins values, the source holds several entries; their conditions need not be identical. Equal values may be shown once. Inconclusive results are not listed. The source holds several records for some structures; these can differ, active in one and inactive in another. Calls of active or inactive are those of the source. Calls come from the whole dose curve; as a rule, active = well fitted curve in the direction sought with a large enough effect in the repeat runs; inconclusive = weak or mixed curves; inactive = no such curve, though single readings can be large; an effect the other way counts as inactive or inconclusive.

Assays:
[1] = A CellTox Green Cytotoxicity Assay to monitor cytotoxicity in HEK293 cells - 40 hour (AID 1224871); note: nearly all actives have a fitted effect of over 45% in size; note: potency is the fitted concentration of half-maximal effect
Procedure, shortened: (§1)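 Tox21 screen in HEK293: membrane-impermeant cyanine dye fluoresces on binding dead-cell DNA; compound pinned 5 h post-seeding, plates held at 37 C, signal read repeatedly through 40 h.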

[2] = qHTS RealTime-Glo MT Cell Viability Assay in HEK293 cells - 16 hour (AID 1224872); note: nearly all actives have a fitted effect of over 50% in size; note: potency is the fitted concentration of half-maximal effect
Procedure, shortened: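 Tox21 10K qHTS, HEK293, 600 cells/well, RealTime-Glo reagent co-dispensed with cells; 5 h preincubation, compound by pintool, 37 C, luminescence at 0–40 h.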

[3] = qHTS RealTime-Glo MT Cell Viability Assay in HepG2 cells - 8 hour (AID 1224873); note: nearly all actives have a fitted effect of over 55% in size; note: potency is the fitted concentration of half-maximal effect
Procedure, shortened: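 HepG2 cells (600/well) mixed with RealTime-Glo MT reagent, settled 5 h at 37 C/5% CO2 before compound addition. Nonlytic NanoLuc luminescence from viable-cell prosubstrate reduction read repeatedly during 40 h treatment at 37 C.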

[4] = qHTS RealTime-Glo MT Cell Viability Assay in HEK293 cells - 40 hour (AID 1224874); conditions: RealTime-Glo luminescence; max response: stronger effect = lower value; note: nearly all actives have a fitted effect of over 50% in size; note: potency is the fitted concentration of half-maximal effect
Procedure, shortened: (§2)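 HEK293 + NanoLuc + prosubstrate, 600 cells/well; 5 h, 37 C/5% CO2; compound 23 nL in DMSO by pintool; 37 C; luminescence read at 0, 8, 16, 24, 32 and 40 h time points.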

[5] = A CellTox Green Cytotoxicity Assay to monitor cytotoxicity in HEK293 cells - 24 hour (AID 1224875); note: nearly all actives have a fitted effect of over 45% in size; note: potency is the fitted concentration of half-maximal effect
Procedure, shortened: as §1

[6] = A CellTox Green Cytotoxicity Assay to monitor cytotoxicity in HepG2 cells - 16 hour (AID 1224876); note: nearly all actives have a fitted effect of over 45% in size; note: potency is the fitted concentration of half-maximal effect
Procedure, shortened: (§3)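 Measurements at 0, 8, 16, 24, 32 and 40 h of treatment captured CellTox Green fluorescence in HepG2 cells that had been co-plated with reagent and preincubated 5 h at 37 C/5% CO2.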

[7] = qHTS RealTime-Glo MT Cell Viability Assay in HepG2 cells - 32 hour (AID 1224877); note: nearly all actives have a fitted effect of over 55% in size; note: potency is the fitted concentration of half-maximal effect
Procedure, shortened: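 Cells + NanoLuc/prosubstrate dispensed (600 cells/well) → 5 h at 37 C/5% CO2 → compounds in DMSO transferred → 40 h incubation at 37 C, luminescence read at 0, 8, 16, 24, 32, 40 h.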

[8] = A CellTox Green Cytotoxicity Assay to monitor cytotoxicity in HepG2 cells - 24 hour (AID 1224878); note: nearly all actives have a fitted effect of over 45% in size; note: potency is the fitted concentration of half-maximal effect
Procedure, shortened: as §3

[9] = A CellTox Green Cytotoxicity Assay to monitor cytotoxicity in HepG2 cells - 40 hour (AID 1224879); note: nearly all actives have a fitted effect of over 40% in size; note: potency is the fitted concentration of half-maximal effect
Procedure, shortened: as §3

[10] = qHTS RealTime-Glo MT Cell Viability Assay in HEK293 cells - 0 hour (AID 1224880)
Procedure, shortened: as §2
% is set by controls: 0 for no effect and ±100 for the full control effect.

CCn1c2ccccc2c2cc(N)ccc21
inactive: Potency [1] | Potency [2] | Potency [3] | max response [4] -18.5% and -3.18% and -13.8% | Potency [5] | Potency [6] | Potency [7] | Potency [8] | Potency [9] | Potency [10]

CC(C)(C)NCC(O)COc1ccccc1OCC1CCCO1 (stereo not given)
inactive: Potency [1] | Potency [2] | Potency [3] | max response [4] 0.952% | Potency [5] | Potency [6] | Potency [7] | Potency [8] | Potency [9]

CCc1cc(C(C)(C)C)c(O)c(C(C)(C)C)c1
inactive: Potency [2] | Potency [3] | max response [4] 1.58% and -10.1% | Potency [6] | Potency [7] | Potency [8] | Potency [9]
active: Potency [1] 21.9 µM | Potency [5] 21.9 µM

COc1ccc(Cc2cnc(N)nc2N)cc1OC
inactive: Potency [1] | Potency [2] | Potency [3] | max response [4] 0.446% | Potency [5] | Potency [6] | Potency [7] | Potency [8] | Potency [9]

O=C(O)Cn1cnnn1
inactive: Potency [1] | Potency [2] | Potency [3] | max response [4] 0.0865% | Potency [5] | Potency [6] | Potency [7] | Potency [8] | Potency [9]

Cc1cc(Cc2cc(C)cc(C(C)(C)C)c2O)c(O)c(C(C)(C)C)c1
inactive: Potency [10]
active: Potency [1] 43.9 µM and 43.6 µM | Potency [2] 15.6 µM and 17.4 µM | Potency [3] 38.9 µM | Potency [4] 8.75 µM and 15.5 µM | Potency [5] 43.9 µM and 43.6 µM | Potency [6] 39.1 µM and 38.9 µM | Potency [7] 49.2 µM and 49 µM | Potency [8] 43.9 µM and 43.6 µM | Potency [9] 49.2 µM and 43.6 µM

c1cc(C(c2ccc(OCC3CO3)cc2)C(c2ccc(OCC3CO3)cc2)c2ccc(OCC3CO3)cc2)ccc1OCC1CO1 (stereo not given)
inactive: Potency [1] | Potency [2] | Potency [3] | max response [4] -1.63% | Potency [5] | Potency [6] | Potency [7] | Potency [8] | Potency [9]

CCCNC(C)C(=O)Nc1ccccc1C (stereo not given)
inactive: Potency [1] | Potency [2] | Potency [3] | max response [4] -3.34% | Potency [5] | Potency [6] | Potency [7] | Potency [8] | Potency [9]

CC(C(O)c1ccc(O)cc1)N1CCC(Cc2ccccc2)CC1 (stereo not given)
inactive: Potency [1] | Potency [2] | Potency [3] | max response [4] -13.3% | Potency [5] | Potency [6] | Potency [7] | Potency [8] | Potency [9]

CN(C)c1ccc(C(=C2C=CC(=[N+](C)C)C=C2)c2ccccc2)cc1
active: Potency [1] 17.4 µM and 9.52 µM and 10.7 µM | Potency [2] 3.01 µM [middle of 4 runs] | Potency [3] 17.4 µM and 21.3 µM and 19 µM | Potency [4] 1.34 µM [middle of 4 runs] | Potency [5] 19.5 µM [middle of 4 runs] | Potency [6] 9.77 µM and 9.52 µM and 7.56 µM | Potency [7] 7.56 µM [middle of 4 runs] | Potency [8] 6.74 µM [middle of 4 runs]

COc1ccc(COC(C)=O)cc1
inactive: Potency [1] | Potency [2] | Potency [3] | max response [4] 5.85% | Potency [5] | Potency [6] | Potency [7] | Potency [8] | Potency [9] | Potency [10]

c1ccc2c(c1)CCCC2C1=NCCN1 (stereo not given)
inactive: Potency [1] | Potency [2] | Potency [3] | max response [4] 3.27% | Potency [5] | Potency [6] | Potency [7] | Potency [8] | Potency [9] | Potency [10]

Cc1cc(OCCOCC[N+](C)(C)Cc2ccccc2)ccc1C(C)(C)CC(C)(C)C
active: Potency [1] 21.7 µM and 23.9 µM | Potency [2] 19.4 µM and 19 µM | Potency [3] 21.7 µM and 23.9 µM | Potency [4] 9.71 µM and 6.01 µM | Potency [5] 21.7 µM and 23.9 µM | Potency [6] 19.4 µM and 15.1 µM | Potency [7] 13.7 µM and 9.52 µM | Potency [8] 17.3 µM and 10.7 µM | Potency [9] 13.7 µM and 8.49 µM

CCCCCCCCCCCCc1ccccc1O
active: Potency [1] 43.1 µM and 34.7 µM | Potency [2] 43.1 µM and 43.6 µM | Potency [4] 48.3 µM and 49 µM | Potency [5] 43.1 µM and 38.9 µM | Potency [8] 17.4 µM | Potency [9] 48.3 µM and 21.9 µM
inactive: Potency [10]
inactive and 21.9 µM (active): Potency [6]
inactive and 34.7 µM (active): Potency [3]
inactive and 43.6 µM (active): Potency [7]

Cc1cccc(O)c1C
inactive: Potency [1] | Potency [2] | Potency [3] | max response [4] -0.0816% and -5.42% | Potency [5] | Potency [6] | Potency [7] | Potency [8] | Potency [9] | Potency [10]

c1ccc2c(c1)-c1cccc3c1c-2cc1ccccc13
1.91 µM (active) and inactive: Potency [9]
inactive: Potency [1] | Potency [2] | Potency [3] | max response [4] 1.04% | Potency [5] | Potency [6] | Potency [7] | Potency [8] | Potency [10]

Nc1nc(=S)c2[nH]cnc2[nH]1
active: Potency [4] 21.3 µM and 19.5 µM and 26.8 µM
inactive: Potency [1] | Potency [2] | Potency [3] | Potency [5] | Potency [6] | Potency [7] | Potency [8] | Potency [9] | Potency [10]
